Assay results: PubChem BioAssay (Tox21)
Active and inactive are the calls of the source. Entries that show only a call come without a potency. Calls come from the whole dose curve; as a rule, active = well fitted curve in the direction sought with a large enough effect in the repeat runs; inconclusive = weak or mixed curves; inactive = flat fitted curve, though single readings scatter.

Assay: qHTS assay to test for compound auto fluorescence at 590 nm (red) in HEK293 cell free culture (AID 720683)
Details: cell-free medium autofluorescence, Ex540/Em590 red; series mostly up to 91.3 µM
From the text: U.S. Tox21 Program National Center for Advancing Translational Sciences [NCATS] NIH Chemical Genomics Center [NCGC] U.S. Environmental Protection Agency [EPA] National Institutes of Environmental Health Sciences [NIEHS] National Toxicology Program [NTP] U.S. Food and Drug Administration [FDA] Tox21 Assay Overview: Compound auto fluorescence often interferes with screening of the compound library against various biological targets and signaling pathways. Some of these compounds may have fluorophoric properties. Such properties may interfere with the assay outputs resulting in false positives and/or negatives. To decrease such complications and ensure the compound activities are relevant in terms of biological response, the Tox21 10K compound library was screened for auto fluorescence. From the fluorophores used as reporter signals in our screening assays, the auto fluorescence equivalencies of compounds against three fluorophores have been evaluated: Triamterene, Fluorescein and Rose Bengal sodium for blue, green and red fluorescence, respectively. The fluorescence intensities were measured using Excitation/Emission wavelengths at 405/460nm, 485/535nm and 540/590nm for blue, green and red labels, respectively. This assay includes the red fluorescence data.
Tox21 Assay Protocol Summary: 5 uL of culture medium (DMEM containing 10% FBS) per well was dispensed into black wall/clear bottom 1536-well plates using a Multidrop Combi Dispenser (ThermoFisher Scientific, Waltham, MA). After 23 nL compound or DMSO vehicle was transferred into assay plate by a pintool work station (Kalypsys, San Diego, CA), fluorescence intensities in the assay plates were measured by an Envision (PerkinElmer, Shelton, CT) plate reader using three labels for measuring blue, green and red fluorescence at […] 460, 535 and 590nm respectively.
In the case of `C[N+]1(C)CCC(OC(=O)C(O)(c2ccccc2)C2CCCC2)C1` (stereo not given), the Potency was “inactive”. In the case of `CNCCCN1c2ccccc2CCc2ccccc21`, the fluorescence, % of fluorescent control was 0.0052% [at 18.6 µM] (inactive). In the case of `CCN(CC)CCNc1ccc(CNC=O)c2sc3ccc(OC)cc3c(=O)c12`, the Potency was “inactive”. With `CC1=CC=C(C(C)C)CC1` the Potency was “inactive”. For `Nc1ccc(S(=O)(=O)Nc2ccccc2)cc1`, the Potency was “inactive”. For `Cc1[nH]c(C)c(Cl)c(=O)c1Cl`, the Potency was “inactive”. In the case of `C=CCOC(=O)CCC1CCCCC1`, the Potency was “inactive”. In the case of `CC(=O)NO`, the Potency was “inactive”. For `CCCNCC(O)COc1ccccc1C(=O)CCc1ccccc1` (stereo not given), the Potency was “inactive”. In the case of `CCOC(=O)COC(=O)c1cc(Oc2ccc(C(F)(F)F)cc2Cl)ccc1[N+](=O)[O-]`, the Potency was “inactive”. In the case of `CCCCCCCC#N`, the Potency was “inactive”. For `OC[C@H]1O[C@@H](OCCc2ccc(O)cc2)[C@H](O)[C@@H](O)[C@@H]1O`, the Potency was “inactive”. With `O=C(O)c1ccc(-n2nc(-c3ccccc3O)nc2-c2ccccc2O)cc1` the Potency was “inactive”. For `CC(=O)c1cccc([N+](=O)[O-])c1`, the Potency was “inactive”. For `CC(COCCO)OCCO` (stereo not given), the Potency was “inactive”. With `c1ccc(C(O[C@H]2CCCN(CCc3ccc4c(c3)OCO4)C2)c2ccccc2)cc1` the Potency was “inactive”. With `OC(CN1CCC(Cc2ccc(F)cc2)CC1)c1ccc(Cl)cc1` (stereo not given) the Potency was “inactive”. With `COS(=O)(=O)C(F)(F)F` the Potency was “inactive”. In the case of `CCCCC1=NC2(CCCC2)C(=O)N1Cc1ccc(-c2ccccc2-c2nn[nH]n2)cc1`, the Potency was “inactive”. In the case of `ClCCOCCOCCCl`, the Potency was “inactive”. With `CCCCC/C=C\C/C=C\CCCCCCCC(=O)NC(C)c1ccccc1` (stereo not given) the Potency was “inactive”. In the case of `O=C(OCCc1ccccc1)c1ccccc1`, the Potency was “inactive”. For `O=S(c1cc(Cl)cc(Cl)c1O)c1cc(Cl)cc(Cl)c1O`, the Potency was “inactive”. For `Nc1cccc(S(=O)(=O)c2cccc(N)c2)c1`, the Potency was “inactive”. For `CC1CCC(=O)C1=O` (stereo not given), the Potency was “inactive”. For `CCCCO`, the Potency was “inactive”. In the case of `CCOC(=O)Cc1cccc2ccccc12`, the Potency was “inactive”. For `CC(C)CC(=O)C1C(=O)c2ccccc2C1=O`, the Potency was “inactive”. In the case of `CCOC(=O)c1cccnc1`, the Potency was “inactive”. With `O=C(O)CC(=O)C(=O)O` the Potency was “inactive”. With `Nc1cc(C(=O)O)c(O)c(S(=O)(=O)O)c1` the Potency was “inactive”. In the case of `O=C1[C@H]2CCCC[C@H]2C(=O)N1CCCCN1CCN(c2nsc3ccccc23)CC1`, the Potency was “inactive”. With `CC(C)(COC(=O)c1ccccc1)COC(=O)c1ccccc1` the Potency was “inactive”. In the case of `CCO[C@H](Cc1ccc(OCCc2ccc(OS(C)(=O)=O)cc2)cc1)C(=O)O`, the Potency was “inactive”. With `CCC(=O)O[C@]1(C(=O)CCl)[C@@H](C)C[C@H]2[C@@H]3CCC4=CC(=O)C=C[C@]4(C)[C@@]3(F)[C@@H](O)C[C@@]21C` the Potency was “inactive”. With `C=CC(=O)OCCOc1ccccc1` the Potency was “inactive”. For `Nc1ccc(N)c2c1C(=O)c1ccccc1C2=O`, the Potency was “inactive”. With `O=C(O)c1nc(Cl)c(Cl)c(Cl)c1Cl` the Potency was “inactive”. With `CC(C)(C)Cl` the Potency was “inactive”. For `CCCCC(CC)COC(=O)COc1ccc(Cl)cc1Cl` (stereo not given), the Potency was “inactive”.
